Test [1] in a line: qHTS assay to identify small molecule antagonists of the estrogen receptor alpha (ER-alpha) signaling pathway using the BG1 cell line in the presence of 0.1 nM 17-beta-estradiol - cell viability counter screen (AID 1259241). Also: nearly all actives have a fitted effect of over 40% in size. A digest of the protocol:
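Viability in VM7Luc4E2 cells after 22 hr compound exposure under 0.1 nM 17beta-estradiol stimulation, by CellTiter-Fluor.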
In general terms: In qHTS, concentration-response curves come from the screen itself.

Test [2] can be described thus: qHTS assay to identify small molecule antagonists of the androgen receptor (AR) signaling pathway using the MDA cell line in the presence of 0.5 nM R1881 - cell viability counter screen (AID 1259242). Also: nearly all actives have a fitted effect of over 45% in size. A digest of the protocol: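 qHTS format. MDA-kb2 (MMTV-luc, AR/GR responsive) + cpd + 0.5 nM R1881 final, 16 hr 37C/0% CO2 → CellTiter-Fluor 30 min → fluorescence intensity.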

Test [3] has as its target Androgen receptor (Homo sapiens) (UniProt P10275). Description: qHTS assay to identify small molecule antagonists of the androgen receptor (AR) signaling pathway using the MDA cell line in the presence of 0.5 nM R1881 (AID 1259243). Also: nearly all actives have a fitted effect of over 50% in size. A digest of the protocol:
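Antagonist mode quantitative HTS in MDA-kb2 MMTV-luciferase cells, agonist R1881 at 0.5 nM final, 16 hr exposure at 37C and 0% CO2, luminescent detection.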

Test [4] has as its target Estrogen receptor (Homo sapiens) (UniProt P03372). Description: qHTS assay to identify small molecule antagonists of the estrogen receptor alpha (ER-alpha) signaling pathway using the BG1 cell line in the presence of 0.1 nM 17-beta-estradiol (AID 1259244). Also: nearly all actives have a fitted effect of over 50% in size. A digest of the protocol: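 Reporter is a stably transfected luciferase under four estrogen responsive elements in VM7Luc4E2 cells expressing native full-length ER-alpha; inhibition of 0.1 nM (final) 17beta-estradiol-driven signal over 22 h is read by luminescence.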

Test [5] can be described thus: qHTS assay to identify small molecule HDAC inhibitors (AID 1259364).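 Also: wild-type HCT-116 cells with endogenous class I/II HDAC activity; top concentration of the series differs between compounds; nearly all actives have a fitted effect of over 45% in size.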 A digest of the protocol: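 Quantitative high-throughput format: overnight-seeded HCT-116 cells got compounds for 2 hr at 37C; HDAC-Glo I/II reagent added, 30 min RT, luminescence measured.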
Test [6] is described as follows: qHTS assay to identify small molecule HDAC inhibitors - cell viability counter screen (AID 1259365). Also: series mostly up to about 92 µM; nearly all actives have a fitted effect of over 50% in size. A digest of the protocol: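 Cytotoxicity was gauged in wild-type HCT-116 cells after a brief 2hr treatment with DMSO-dissolved compounds at 37C and 5% CO2, using CellTiter-Glo luminescence developed for 30min at room temperature.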
Test [7] in a line: qHTS assay to identify small molecule agonists of the sonic hedgehog signaling (Shh) pathway - cell viability counter screen (AID 1259366). Also: nearly all actives have a fitted effect of over 50% in size. A digest of the protocol: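 Stable Gli1-Luc NIH/3T3 clone, 2,000 cells/well. Compound exposure 24hr at 37C. Read-out: CellTiter-Fluor fluorescence.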
Test [8] can be described thus: qHTS assay to identify small molecule antagonists of the sonic hedgehog signaling (Shh) pathway - cell viability counter screen (AID 1259367). Also: nearly all actives have a fitted effect of over 55% in size. A digest of the protocol: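 Cytotoxicity was assessed in parallel with Shh reporter activity by measuring live-cell protease fluorescence (CellTiter-Fluor) in NIH/3T3 cells stably carrying Gli1-Luc, treated with compound under conditioned medium stimulation for 23 hr plus 1 hr reagent incubation.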

The nature of test [9]: qHTS assay to identify small molecule agonists of the sonic hedgehog signaling (Shh) pathway (AID 1259368; calls by dose curve;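 also: NIH/3T3-derived 3T3Gli1-Luc cells carrying a stable Gli1-driven firefly luciferase reporter; series mostly up to about 92 µM; nearly all actives have a fitted effect of over 15% in size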). A digest of the protocol: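 Quantitative high-throughput format using a Gli1-driven firefly luciferase reporter line derived from NIH/3T3 cells. After a 24 hr compound treatment at 37 C and 5% CO2, luminescence reported Gli1 response element activity.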
Test [10] can be described thus: qHTS assay to identify small molecule antagonists of the sonic hedgehog signaling (Shh) pathway (AID 1259369; calls by dose curve; also: nearly all actives have a fitted effect of over 45% in size; also: potency is read from the fitted curve at half-maximal effect). A digest of the protocol: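 Stable Gli1-Luc reporter NIH/3T3 clone; quantitative HTS in stimulated mode with conditioned medium. Luminescence measured after 24hr compound treatment at 37 C.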
Test [11] in a line: qHTS assay to identify small molecule agonists of the estrogen receptor beta (ER-beta) signaling pathway - cell viability counter screen (AID 1259380). Also: nearly all actives have a fitted effect of over 30% in size. A digest of the protocol: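 Steps: plate ER-beta-UAS-bla HEK293T cells, rest 6 hr; add compounds in DMSO; incubate 16 hr at 37C, 5% CO2; add FRET substrate 2 hr; add CellTiter-Glo, wait 30 min at room temperature; read luminescence.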

Test [12] addresses Androgen receptor (Homo sapiens) (UniProt P10275). Description: qHTS assay to identify small molecule agonists of the androgen receptor (AR) signaling pathway in the presence of an antagonist (AID 1259381; calls by dose curve; also: nearly all actives have a fitted effect of over 15% in size). A digest of the protocol:
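Reporter-gene luminescence from MDA-kb2 cells exposed 16hr at 37C (0% CO2) to 15-point compound titrations with 3.0uM final nilutamide as AR antagonist.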

The nature of test [13]: qHTS assay to identify small molecule antagonists of the estrogen receptor beta (ER-beta) signaling pathway - cell viability counter screen (AID 1259382). Also: series mostly up to about 92 µM; nearly all actives have a fitted effect of over 55% in size. A digest of the protocol:
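Viability is scored by CellTiter-Glo luminescence (30 min, room temperature) in ER-beta-UAS-bla HEK293T wells already read for reporter fluorescence. Compound exposure lasts 16 hr at 37C alongside 1nM 17-beta-estradiol in charcoal-stripped serum medium.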

In test [14] the target is Estrogen receptor (Homo sapiens) (UniProt P03372). Nature of the test: qHTS assay to identify small molecule agonists of the estrogen receptor alpha (ER-alpha) signaling pathway in the presence of an antagonist (AID 1259383; calls by dose curve; also: top concentration of the series differs between compounds; nearly all actives have a fitted effect of over 15% in size). A digest of the protocol:
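Readout was ERE-driven luciferase luminescence in VM7Luc4E2 cells, which express full-length ER-alpha endogenously. Compounds were tested at 15 concentrations for 22hr alongside 10.0nM ICI-182,780 (final concentration).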

A short description of test [15]: qHTS assay to identify small molecule agonists or antagonists of the thyroid stimulating hormone receptor (TSHR) signaling pathway - wild type cell line counter screen (AID 1259384; calls by dose curve). A digest of the protocol: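 Wild-type HEK293 cells were plated 18 h at 37 C/5% CO2, pin-dosed with compound plus Ro20-1724 medium, held 30 min at room temperature, then given cAMP-d2 and anti-cAMP-cryptate; fluorescence was read after 1 h. Fifteen concentrations, triplicate.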

Test [16] concerns the target Thyrotropin receptor (Homo sapiens) (UniProt P16473). Description: qHTS assay to identify small molecule antagonists of the thyroid stimulating hormone receptor (TSHR) signaling pathway (AID 1259385; calls by dose curve; also: nearly all actives have a fitted effect of over 20% in size). A digest of the protocol: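 TSHR-HEK293 cells were plated and held 18 h at 37C/5% CO2, then given compound plus Ro20-1724 and stimulated with TSH at 1.5 ng/mL final. After 30 min at room temperature, cAMP was detected with cAMP-d2/anti-cAMP-cryptate (1 h) by fluorescence.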

Test [17] in a line: qHTS assay to identify small molecule phospholipidosis (PLD) inducers (AID 1259344; active = well fitted curve in the direction sought with a large enough effect; an effect the other way counts as inactive or inconclusive). A digest of the protocol: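 Cells (HepG2, 900 per well) attach for 4 h, receive LipidTOX Red and compound together, incubate 24 h at 37 C, are fixed 30 min with paraformaldehyde/Hoechst, then imaged at one site per well.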
The nature of test [18]: qHTS assay to identify small molecule agonists of the androgen receptor (AR) signaling pathway in the presence of an antagonist - cell viability counter screen (AID 1259379).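 Also: MDA-kb2 human breast cancer cells carrying an MMTV luciferase reporter; series mostly up to about 92 µM; nearly all actives have a fitted effect of over 25% in size.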 A digest of the protocol: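 Nilutamide-containing (3.0uM final) MDA-kb2 cultures, 3,000 cells/well, were treated with compounds across 15 concentrations. After 16 hr at 37C with no CO2, cell viability was determined by CellTiter-Fluor fluorescence in the luciferase assay wells.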

The target of test [19] is Estrogen receptor beta (Homo sapiens) (UniProt Q92731). Nature of the test: qHTS assay to identify small molecule antagonists of the estrogen receptor beta (ER-beta) signaling pathway (AID 1259378; active = well fitted inhibition curve with a large enough effect in the signal ratio in the repeat runs, not every such curve was filed as active; the % refers to the signal ratio). A digest of the protocol: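 ER-beta-UAS-bla HEK293T (GripTite) cells in 2% charcoal-stripped FBS medium were preincubated 6 hr at 37C, dosed with compound, then stimulated with 1 nM E2 (final) for 16 hr; beta-lactamase reporter read by B/G FRET fluorescence after 2 hr substrate loading.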
Sequence of Estrogen receptor beta (Homo sapiens) (Q92731 whole entry, looked up): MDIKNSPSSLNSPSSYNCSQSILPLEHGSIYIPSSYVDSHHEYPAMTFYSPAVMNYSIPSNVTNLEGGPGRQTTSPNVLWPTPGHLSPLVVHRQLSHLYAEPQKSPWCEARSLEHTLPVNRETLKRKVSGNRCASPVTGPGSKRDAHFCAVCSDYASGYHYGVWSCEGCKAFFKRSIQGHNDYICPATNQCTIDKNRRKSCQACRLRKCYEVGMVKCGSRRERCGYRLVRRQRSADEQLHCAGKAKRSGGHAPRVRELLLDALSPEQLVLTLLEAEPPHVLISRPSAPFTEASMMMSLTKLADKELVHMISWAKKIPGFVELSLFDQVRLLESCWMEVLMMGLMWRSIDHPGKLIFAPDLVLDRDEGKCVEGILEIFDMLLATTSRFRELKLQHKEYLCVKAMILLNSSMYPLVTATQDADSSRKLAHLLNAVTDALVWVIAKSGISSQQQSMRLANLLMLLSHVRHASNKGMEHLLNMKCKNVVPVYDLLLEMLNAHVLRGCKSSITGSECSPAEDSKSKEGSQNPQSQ

Test [20] has the same target. Nature of the test: qHTS assay to identify small molecule agonists of the estrogen receptor beta (ER-beta) signaling pathway (AID 1259377; active = well fitted activation curve with a large enough effect in the signal ratio in the repeat runs, not every such curve was filed as active; the % refers to the signal ratio). A digest of the protocol: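 Measured by fluorescence intensity from a B/G FRET beta-lactamase substrate (2 h, room temperature) in ER-beta-UAS-bla HEK293T cells treated with DMSO-dissolved compounds for 16 hr at 37C and 5% CO2.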

Results filed as inconclusive are left out. Calls of active or inactive are those of the source. Unless noted, calls follow the shape of the dose curve; as a rule, active = well fitted curve in the direction sought with a large enough effect in the repeat runs; inconclusive = weak or mixed curves; inactive = no such curve, though single readings can be large; an effect the other way counts as inactive or inconclusive.

Sequence of Estrogen receptor (Homo sapiens) (P03372 whole entry, looked up): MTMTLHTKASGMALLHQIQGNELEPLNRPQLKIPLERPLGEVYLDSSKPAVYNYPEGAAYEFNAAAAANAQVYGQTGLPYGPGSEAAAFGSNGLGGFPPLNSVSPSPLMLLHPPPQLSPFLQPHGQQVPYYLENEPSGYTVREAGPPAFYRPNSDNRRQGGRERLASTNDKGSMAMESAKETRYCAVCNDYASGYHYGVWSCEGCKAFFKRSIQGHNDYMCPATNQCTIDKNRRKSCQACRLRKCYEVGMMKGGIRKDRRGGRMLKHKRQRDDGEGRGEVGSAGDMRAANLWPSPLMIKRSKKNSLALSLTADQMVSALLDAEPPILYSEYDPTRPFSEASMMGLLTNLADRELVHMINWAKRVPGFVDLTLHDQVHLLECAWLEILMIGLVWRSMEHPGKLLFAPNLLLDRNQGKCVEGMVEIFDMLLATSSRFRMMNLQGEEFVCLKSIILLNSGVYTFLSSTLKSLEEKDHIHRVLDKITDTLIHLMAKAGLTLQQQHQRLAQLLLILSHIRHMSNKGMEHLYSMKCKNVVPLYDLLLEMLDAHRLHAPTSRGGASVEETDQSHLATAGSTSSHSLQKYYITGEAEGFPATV
Sequence of Androgen receptor (Homo sapiens) (P10275 whole entry, looked up): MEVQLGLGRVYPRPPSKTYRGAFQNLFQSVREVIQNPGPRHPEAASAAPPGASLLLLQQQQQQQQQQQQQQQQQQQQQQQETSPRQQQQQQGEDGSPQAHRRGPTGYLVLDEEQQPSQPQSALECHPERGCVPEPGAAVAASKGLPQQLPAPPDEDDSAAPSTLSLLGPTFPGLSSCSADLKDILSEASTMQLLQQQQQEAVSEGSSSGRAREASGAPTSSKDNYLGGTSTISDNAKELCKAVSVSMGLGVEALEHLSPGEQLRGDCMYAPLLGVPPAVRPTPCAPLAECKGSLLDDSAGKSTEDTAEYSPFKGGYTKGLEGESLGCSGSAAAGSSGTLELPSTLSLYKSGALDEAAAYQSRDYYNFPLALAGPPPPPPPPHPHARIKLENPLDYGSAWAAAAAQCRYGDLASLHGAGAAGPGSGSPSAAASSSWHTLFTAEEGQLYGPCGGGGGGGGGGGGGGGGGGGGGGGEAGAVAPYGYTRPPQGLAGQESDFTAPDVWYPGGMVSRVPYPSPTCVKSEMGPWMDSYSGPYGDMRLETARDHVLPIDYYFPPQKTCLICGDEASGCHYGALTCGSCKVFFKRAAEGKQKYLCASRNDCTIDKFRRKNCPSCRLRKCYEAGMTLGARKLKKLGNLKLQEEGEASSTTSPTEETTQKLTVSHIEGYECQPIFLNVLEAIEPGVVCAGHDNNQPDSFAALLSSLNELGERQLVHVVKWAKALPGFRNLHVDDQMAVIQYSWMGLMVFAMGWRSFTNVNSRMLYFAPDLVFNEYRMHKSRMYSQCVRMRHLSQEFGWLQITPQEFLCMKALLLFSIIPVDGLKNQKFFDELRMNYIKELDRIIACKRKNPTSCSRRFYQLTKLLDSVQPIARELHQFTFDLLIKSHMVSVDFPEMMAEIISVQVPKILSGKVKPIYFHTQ
Sequence of Thyrotropin receptor (Homo sapiens) (P16473 whole entry, looked up): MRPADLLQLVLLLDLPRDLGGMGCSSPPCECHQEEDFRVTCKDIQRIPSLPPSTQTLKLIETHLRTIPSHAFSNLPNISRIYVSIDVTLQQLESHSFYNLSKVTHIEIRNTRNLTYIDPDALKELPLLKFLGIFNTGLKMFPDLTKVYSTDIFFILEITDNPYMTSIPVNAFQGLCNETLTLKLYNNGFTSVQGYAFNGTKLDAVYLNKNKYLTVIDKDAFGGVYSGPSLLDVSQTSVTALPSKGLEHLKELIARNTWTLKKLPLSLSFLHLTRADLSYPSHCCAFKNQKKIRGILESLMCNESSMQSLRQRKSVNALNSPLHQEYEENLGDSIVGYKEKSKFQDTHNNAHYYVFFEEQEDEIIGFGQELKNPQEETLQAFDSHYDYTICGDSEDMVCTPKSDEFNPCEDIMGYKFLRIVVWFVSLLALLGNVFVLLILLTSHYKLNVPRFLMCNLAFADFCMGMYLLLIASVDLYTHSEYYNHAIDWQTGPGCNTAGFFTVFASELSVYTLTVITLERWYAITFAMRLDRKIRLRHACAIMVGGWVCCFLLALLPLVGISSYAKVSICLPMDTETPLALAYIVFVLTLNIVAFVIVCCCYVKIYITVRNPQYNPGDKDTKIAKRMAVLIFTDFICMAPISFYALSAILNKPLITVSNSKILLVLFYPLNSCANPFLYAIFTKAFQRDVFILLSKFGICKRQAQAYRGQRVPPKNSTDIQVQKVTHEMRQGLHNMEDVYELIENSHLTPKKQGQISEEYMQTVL

Turning to `Nc1ccccc1C(=O)OCC(O)CO` (stereo unspecified), the Potency result in [1], in test [2], in [3], in test [4], in [5] and in test [6] was “inactive” in each case. Further, the Potency entry in test [7], in test [8], in [9], in test [10], in test [11] and in test [12] was “inactive” each time. Moreover, the Potency entry in test [13], in [14] and in test [16] was “inactive” throughout. In addition, the call in test [15] was inactive.

As for `CCN(C(C)=O)c1cccc(-c2ccnc3c(C#N)cnn23)c1`, the Potency entry in test [1], in [2], in [4], in test [5], in [6] and in test [7] was “inactive” each time. For the same molecule, the Potency entry in test [8], in test [9], in test [18], in [11], in [13] and in [14] was “inactive” throughout. Also, the Potency result in test [16] is “inactive”. Besides, the molecule was called inactive in test [17] and in [15].

As for `O=CC=O`, the Potency result in test [1], in test [2], in [3], in test [5], in test [6] and in test [7] was “inactive” throughout. In addition, the Potency entry in test [8], in test [9], in [10], in [19], in test [11] and in test [12] was “inactive” each time. The Potency entry in test [13], in test [14] and in test [16] was “inactive” throughout. The molecule was called inactive in test [17] and in test [15].

For the molecule `N#CC(C#N)=Cc1ccc(O)c(O)c1`, the Potency result in test [1], in test [2], in test [3], in [5], in [6] and in [7] was “inactive” throughout. The Potency entry in [8], in [9], in test [18], in [11], in test [12] and in [13] was “inactive” each time. Besides, the Potency entry in test [14] and in test [16] was “inactive” each time. Further, the call in test [17] and in test [15] was inactive. Also, the Potency in test [10] was 7.5 µM (active).

As to `CN1C(=O)CN=C(c2ccccc2)c2cc([N+](=O)[O-])ccc21`, the Potency result in test [1], in test [2], in test [3], in test [4], in [6] and in test [7] was “inactive” throughout. Besides, the Potency result in test [8], in test [9], in test [10], in [18], in [11] and in test [12] was “inactive” in each case. The Potency entry in [13], in test [14] and in [16] was “inactive” in each case. In addition, the molecule was classed as inactive in test [17] and in [15].

Consider `CC1(C)[C@H](C(=O)O[C@H](C#N)c2cccc(Oc3ccccc3)c2)[C@@H]1C=C(Br)Br`, for which the Potency result in test [1], in test [2], in test [3], in test [6], in test [7] and in test [8] was “inactive” in each case. Further, the Potency result in [9], in test [10], in [20], in test [19], in test [18] and in [11] was “inactive” throughout. The Potency entry in [12], in test [13] and in test [16] was “inactive” in each case. In test [15], the molecule was called inactive.

Take `Cc1cnc(C2=NC(C)(C(C)C)C(=O)N2)c(C(=O)O)c1` (stereo unspecified): the Potency entry in [1], in [2], in test [3], in test [4], in test [5] and in test [6] was “inactive” in each case. Also, the Potency entry in test [7], in [8], in test [9], in [10], in [20] and in [19] was “inactive” throughout. The Potency result in test [18], in test [11], in [12], in test [13], in test [14] and in test [16] was “inactive” in each case. Also, in test [15], the call was inactive.

In the case of `NP(N)(=O)NC(=O)c1ccc(F)cc1`, the Potency result in test [1], in test [2], in test [3], in [4], in test [5] and in test [6] was “inactive” throughout. The Potency entry in test [7], in test [8], in [9], in test [10], in [20] and in test [19] was “inactive” each time. Further, the Potency result in test [11], in test [12], in test [13], in [14] and in [16] was “inactive” throughout. Moreover, the outcome in [17] and in [15] was inactive.

The values are drawn from PubChem BioAssay (Tox21).
